Source: PubChem (National Center for Advancing Translational Sciences (NCATS))
An excerpt weighted towards active compounds, which were near 8% of everything screened.
HCMV antiviral = human cytomegalovirus inhibition. HFF cells, HCMV-luciferase reporter, 72 h; stronger effect = lower value. activity change, negative = inhibition, % at 57.5 µM. actives 4.5% (n = 410,000). AID 1259415; in the data active = activity change below about -60%; inconclusive = no clear call, values can overlap the other calls; inactive = above about -39%; also: % is scaled to controls: 0 for no effect and ±100 for the full control effect
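Inhibition of viral replication was scored as loss of reporter luminescence in HFFs infected with HCMV-luciferase (MOI 1 PFU/cell) for 72 h; compounds tested at 2 doses, normalized to buffer and Salinomycin controls.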
FMDV antiviral = blocks foot and mouth disease virus; FMDV antiviral cell-based qHTS; Potency, µM (highest dose often 57.9 µM), for inactives: at the top dose activity change, negative = inhibition, most hits filed as inhibitors; actives 1.2% (n = 410,000); calls by dose curve; tested in HEK293T cells; also: read-out not given here; potency is read from the fitted curve at half-maximal effect; % is scaled to controls: 0 for no effect and ±100 for the full control effect; nearly all actives have a fitted effect of over 45% in size
HCV inh = blocks hepatitis C virus; Huh7.5.1 HCVcc-Cre infection, luciferase reporter, 44 h; Potency, µM (top dose mostly 41.8 µM), for the others: at the top dose activity change, negative = inhibition, actives largely listed as inhibitors; actives 3.4% (n = 340,000); active = well fitted inhibition curve with a large enough effect; inconclusive = small, poorly fitted or top-dose-only effect, or another doubt; inactive = no such curve, though single readings can be large or run the other way; also: potency is read from the fitted curve at half-maximal effect; % is scaled to controls: 0 for no effect and ±100 for the full control effect
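Luciferase read-out (15 sec integration) after a 15 min room-temperature substrate step quantifies HCVcc-Cre infection. Cells, 1,000 per well, had compound added 4 h post-plating, then virus at ~0.5 moi, and were cultured 44 h.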
SARS PLP yeast = inhibitors of SARS-CoV papain-like protease in yeast; S. cerevisiae expressing SARS-CoV PLpro, growth rescue; Potency, µM (doses to about 32.9 µM), for the others: at the highest dose activity, positive = growth rescue, actives largely listed as activators; actives 0.19% (n = 330,000); calls by dose curve; also: potency is read from the fitted curve at half-maximal effect; 0% is about no effect; nearly all actives have a fitted effect of over 55% in size
MARV entry inh = inhibitors of Marburg virus binding or cell entry; Marburg virus pseudotyped entry inhibition, cell reporter; AID 540276; Potency, µM (titrated, usually from 37.8 µM), for inactives: at the top dose activity change, negative = inhibition, usual class: inhibitors; actives 1.8% (n = 300,000); calls by dose curve; tested in HEK293 cells; also: potency is read from the fitted curve at half-maximal effect; % is scaled to controls: 0 for no effect and ±100 for the full control effect
LASV entry inh = Lassa virus entry inhibition | Lassa virus pseudotype entry inhibition, cell reporter | actives 1.2% (n = 300,000) | AID 540256 | Potency, µM (highest dose often 37.9 µM), inactives show at the top dose activity change, negative = inhibition, most hits filed as inhibitors; calls by dose curve; tested in HEK293 cells; also: potency is read from the fitted curve at half-maximal effect; % is scaled to controls: 0 for no effect and ±100 for the full control effect; nearly all actives have a fitted effect of over 50% in size
The depositor's hits bear a star; ? = inconclusive; · = not tested or not shown; [ ] = another dose, or the depositor's remark.

SMILES | HCMV antiviral | FMDV antiviral | HCV inh | SARS PLP yeast | MARV entry inh | LASV entry inh
Cc1nc2sccn2c1CN1Cc2ccccc2OC(c2ccccc2F)C1 (stereo not drawn) | · | -20.2% | · | · | · | ·
CN1/C(=C\P(=O)(N(C)C)N(C)C)C(C)(C)c2ccccc21 | -93.0* | ? | 3.9% | 3.4% | ? | ?
COc1ccc(C2=NS(=O)(=O)N(C)C(C(=O)Nc3ccc4c(c3)OCO4)=C2)cc1OC | 8.5 | ? | 12.6µM* | 6.2% | · | ·
COc1ccc(OC)c(-c2cc(-c3cccnc3)nc(N)c2C#N)c1 | 110.2 | ? | ? | -0.8% | 1.41µM* | ?
CN(CC(=O)Nc1cc([N+](=O)[O-])ccc1Cl)Cc1ccc(Br)cc1 | -13.5 | -0.5% | ? | -10.3% | -20.5% | 7.9%
Cc1ccccc1NC(=O)COC(=O)/C=C/c1cn(-c2ccccc2)nc1-c1cccnc1 | -29.4 | -18.2% | -17.5% | 14.2% | -0.5% | -11.7%
COc1cn(CC(=O)Nc2ccc(F)cc2)c(CN2CCCCC2)cc1=O | 19.1 | -9.7% | · | · | · | -13.8%[46.1 µM]
CC(=O)Nc1cc(C(=O)N2CCSCC2)cc2ncn(CCc3ccccn3)c12 | · | -11.1% | · | · | · | ·
CCCCn1c(-c2ccc(C)cc2)c(C)n2c3c(=O)n(C)c(=O)n(C)c3nc12 | -11.9 | ? | · | · | · | ?
COc1ccc(NC(=O)c2nc(S(C)(=O)=O)ncc2N(Cc2ccc(C)cc2)Cc2ccco2)cc1Cl | 6.1 | -17.8% | · | · | ? | -14.7%[46.1 µM]
CCc1ccc(N2C(=O)NC(=O)/C(=C/c3cccn3CCOc3ccc(C)cc3)C2=O)cc1 | 69.4 | -21.5% | -1.3% | 20.3% | 14.9%[46.1 µM] | 2.5%[46.1 µM]
O=c1c2ccccc2nc(/C=C/c2cccc([N+](=O)[O-])c2)n1CCCO | ? | -16.6% | -11.6% | · | -22.9% | ?
O=C(C1CCCCC1)N1CCN(S(=O)(=O)c2ccc(Br)cc2)CC1 | -9.4 | ? | -6.0% | 2.2% | ? | 17.8µM*
Cc1ccc(-n2nc3c(=O)n(CCCC(=O)NC(C)c4ccccc4)nc(C)c3c2C)cc1 (stereo not drawn) | 22.2 | -5.6% | · | · | · | -7.8%[46.1 µM]
COc1ccc(-c2cc(-c3ccc(O)cc3)nc(N)c2C#N)cc1 | 0.3 | -7.6% | -4.5% | -2.8% | · | ·
CCOc1ccccc1CN1CCNC(=O)C1CC(=O)NCc1nccn1CC (stereo not drawn) | -67.4* | -15.8% | -14.4% | 6.0% | 8.4% | 8.6%
CCc1ccn2cc(-c3ccc4c(c3)OCO4)nc2c1 | -77.8* | 8.91µM* | ? | -9.4% | ? | 0.891µM*
CC1CN(CC(=O)c2ccccc2Cl)CC(C)O1 (stereo not drawn) | -61.4* | 5.8% | 8.0% | -0.3% | -0.7%[46.1 µM] | -11.1%[46.1 µM]
COc1ccc(NC(=O)CCCN2C(=O)CCn3nc(-c4cn(C)c5ccccc45)cc32)cc1 | 6.5 | -25.1% | · | · | · | -7.8%[46.1 µM]
O=C(CSc1c2c(nc3cc(Cl)ccc13)CCCC2)NCCN1CCOCC1 | 12.3 | ? | -21.0% | 6.3% | ? | 12.8%[46.1 µM]
COc1ccc(N2C(=O)NC3CC2(C)Oc2ccc(Cl)cc23)cc1OC (stereo not drawn) | -31.0 | -19.0% | -22.5% | -0.7% | ? | ?
Cc1ccc(O)c(Nc2nc(-c3ccccc3)nc3ccccc23)c1 | -30.2 | -16.4% | -28.6% | -3.3% | ? | -6.4%
Cc1cnc(NC(=O)CC(C)c2ccccc2)s1 (stereo not drawn) | -67.6* | 3.3% | ? | 1.1% | ? | 3.8%[46.1 µM]
CC1CCC(CN2C(Nc3ccccc3)=NC[C@@H]2Cc2ccccc2)CC1 (stereo partly drawn) | 36.0 | -18.6% | 7.94µM* | 3.6% | · | ·
O=C(Nc1ncc(Cc2ccccc2Cl)s1)c1ccc(-c2cccc([N+](=O)[O-])c2)o1 | -62.6* | ? | 22.4µM* | 8.0% | 5.6% | ·
SMILES | HCMV antiviral | FMDV antiviral | HCV inh | SARS PLP yeast | MARV entry inh | LASV entry inh
CCCCCCCCNC(C)C(O)c1ccc(SC(C)C)cc1 (stereo not drawn) | -81.9* | ? | -4.1%[8.37 µM] | -26.5% | -9.0% | ?
Cc1ccc(CSc2ncc(Cl)c(C(=O)Nc3nc4ccc(C)cc4s3)n2)cc1 | 11.2 | -7.4% | · | · | -5.5%[46.1 µM] | 11.2%[46.1 µM]
C=C1C(=O)OC2C1CCC(C)=C1C(=O)C3OC3(C)C12 (stereo not drawn) | -77.7* | 28.2µM* | 10µM* | · | · | ·
CN1C(=O)/C(=C/c2cccn2-c2ccc3ccccc3c2)C(=O)NC1=S | -105.0* | 28.2µM* | 1.1% | -12.3% | ? | ?
O=C(COC(=O)C12CC3CC(CC(O)(C3)C1)C2)Nc1cccc(Br)c1 | -102.2* | 23.3% | 2.9% | -0.8% | 3.4% | 12.2%
COc1ccc(Br)cc1CNC(=O)c1nn(-c2ccc(C)cc2)c(=O)c2c1c1ccccc1n2C | 22.8 | 9.3% | · | · | -3.9%[46.1 µM] | -0.4%[46.1 µM]
O=C(/C=C/c1ccc(Cl)cc1Cl)c1ccc[nH]1 | 44.0 | 57.8% | 1.1% | -1.8% | · | ·
CCOC(=O)/C=C1/N(C)c2ccccc2C1(C)C | -30.5 | -9.1% | 10.2% | -4.6% | 5.7%[46.1 µM] | 13.0%[46.1 µM]
O=C(N/N=C/c1ccc(-c2ccc(S(=O)(=O)Nc3ncccn3)cc2)o1)c1cc2ccccc2cc1O | -101.4* | 1.8% | -8.5% | 7.7% | ? | -29.9%
CCN1C(=O)c2ccccc2S(=O)c2ccc(C(=O)NCc3ccc(C(F)(F)F)cc3)cc21 (stereo not drawn) | 5.3 | · | · | · | · | ·
CCCCNc1ccc(S(=O)(=O)c2cccc([N+](=O)[O-])c2)cc1[N+](=O)[O-] | -31.8 | -16.9% | 0.1% | -12.0% | 4.4% | -4.5%
CCOc1ccc(NC(=O)CN(C)C(=O)c2ccc3[nH]c4c(c3c2)CC(C)CC4)cc1OCC (stereo not drawn) | · | 9.1% | 0.562µM* | -3.9% | -5.7% | 0.4%
N#Cc1ccc2c(c1)C[C@]1(CCCCN3C(=O)c4ccccc4C3=O)Oc3c(c(=O)oc4ccc(F)cc34)C2O1 | · | · | · | -13.1%[6.58 µM] | · | ·
CCN(CC)S(=O)(=O)c1ccc2c(c1)N(CC(=O)Nc1cccc(C)c1C)C(=O)C1CCCN21 (stereo not drawn) | 3.1 | -4.1% | · | · | · | -0.4%[46.1 µM]
Cc1cc2c(cc1S(=O)(=O)N(CCO)Cc1ccccc1)OCC(=O)N2 | ? | 5.6% | · | · | · | -0.7%[46.1 µM]
O=C1Nc2cccnc2N(C(=O)CCl)c2ccccc21 | ? | ? | 15.8µM* | 1.0% | ? | ?
CC(NC(=O)CSc1nc2c(c(C(F)(F)F)n1)CCc1ccccc1-2)c1ccccc1 (stereo not drawn) | ? | ? | 12.6µM* | 3.1% | ? | ?
CC(=O)NCCC(=O)NCc1ccc(F)cc1 | 50.5 | 11.7% | 12.5% | -3.9% | 17.8%[46.1 µM] | 18.8%
CC(=O)Nc1ccc2c(c1)Cc1c(F)cccc1-2 | 6.8 | 98.1% | 10µM* | · | 7.8% | ?
Cc1ccc(CNC(=O)CCc2nnc3n(C)c(=O)c4sccc4n23)cc1 | -9.2 | -6.3% | · | · | 11.5%[46.1 µM] | 21.9%[46.1 µM]
Cc1cc(C)cc(N2C(=O)NC(=O)/C(=C\c3cccn3-c3ccc(Cl)cc3)C2=O)c1 | -22.8 | 8.91µM* | 20.8% | 6.6% | ? | ?
CC(C)C[C@@H](C=O)NC(=O)[C@H](CC(C)C)NC(=O)[C@H](CC(C)C)NC(=O)OCc1ccccc1 | · | -17.2% | · | · | · | ·
